Screens from PubChem BioAssay.
HSF-1 act: HSF-1 activators, primary screen, NIH3T3-HGL cells, MG132 stress, luminescence, single point | NIH3T3-HGL HSF-1 luciferase reporter, 8 h; 100% = twice DMSO control signal | activation, % at 9 µM | 300,000 tested, 1.7% active | AID 504408, 2011;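 active = mean replicate activation of at least 50% with a set share of replicates each reaching 50%; inconclusive = only one of those two conditions met; inactive = mean below 50% and too few replicates reaching it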;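 also: 0% = median of the neutral control wells and 100% = twice that signal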
aDG glyco up: activators of alpha-DG glycosylation, primary screen, uHTS, Pro5-aDG cells, AlphaScreen. alpha-DG glycosylation AlphaScreen (IIH6); 0% Pro5, 100% B10-LARGE cell signal. activation, % at 10 µM. 360,000 tested, 0.22% active. AID 624168, 2012;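 active = activation of at least 8% versus controls, or a plate z-score of at least 8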;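 also: Pro5 are CHO cells carrying HIG-tagged alpha-DG that lacks glycosylation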
GC-B act: human GC-B receptor activators, primary screen, HEK293 GC-B cells, cGMP TR-FRET, EC30 CNP; Atrial natriuretic peptide receptor 2 (Homo sapiens), P20594; 0% at EC30 CNP, 100% saturating CNP; activation, % at 10 µM; 370,000 tested, 0.11% active;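 active = activation at 10 µM reaching about 35% in either raw or pattern-adjusted values, limit read from the data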
HSF1 inhib: HSF1 inhibitors in luciferase reporter cells, primary screen, cell-based, NIH3T3, luminescence; NIH3T3-HGL HSE-luciferase, MG132-induced, luminescence 8 h; hits give low values; activity change, negative = inhibition, % at 7.5 µM (by protocol); 300,000 tested, 0.77% active; AID 2098, 2009;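 active = more than half of replicate wells show activity change below -50%, luminescence cut by over half; inconclusive = some wells, but at most half, below -50%; inactive = no replicate well below -50%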;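 also: luciferase reports HSF-1 transcriptional activity via heat shock element; 0% = median of DMSO wells and -100% = zero luminescence signal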
GC-A act: GC-A stimulated cGMP production enhancers – HEK293 GC-A cells, cGMP TR-FRET, EC30 ANP, primary screen. 0% at EC30 ANP, 100% saturating ANP. 370,000 tested, 0.14% active. activation, % at 10 µM; in the data active = activation above about 40%
Dyrk1A ADPGlo: rat Dyrk1A kinase inhibitors, primary screen, biochemical, single point, plate reader; Dual specificity tyrosine-phosphorylation-regulated kinase 1A (Rattus norvegicus), Q63470; ADP-Glo luminescence, NFATc1 peptide; inhibition, % at 12.5 µM; 310,000 tested, 0.43% active; in the data active = inhibition above about 50%;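 also: plate controls were vehicle with enzyme for no effect and no enzyme for full effect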
* hit, by the source's call; ? = inconclusive; · = no result shown. Only some compounds are listed: those with a hit (about 2.5% of all), similar ones and a draw of the others.

SMILES | HSF-1 act | aDG glyco up | GC-B act | HSF1 inhib | GC-A act | Dyrk1A ADPGlo
O=C(c1cc(Cl)ccc1Cl)N1CCOCC1 | -77.6 | 0.7 | 3.0 | -71.9* | -1.4 | 0.5
CCOC(=O)N1CCN(C(=O)CN2C(=O)COc3ccc(C(C)(C)C)cc32)CC1 | 0.6 | 0.1 | -5.6 | -5.6 | 1.5 | -4.0
CC(CNC(=O)COC(=O)c1ccco1)c1ccccc1 (stereo unspecified) | · | 0.1 | 0.2 | · | -0.8 | -2.0
Cc1cccc(OCc2nnc(SCC(=O)OC3CCCCC3)o2)c1 | 30.6 | -0.3 | -1.8 | 2.0 | 60.0* | -3.5
COc1ccc(C(=O)NNC(=O)c2ccccn2)cc1 | -75.6 | -0.3 | -3.7 | -67.7* | 4.1 | 49.3
COc1cccc(/C=C2\SC(=S)N(CCCC(=O)N3CCCCC3)C2=O)c1 | 55.5* | 0.5 | -3.7 | 23.1 | -3.4 | -8.8
CCCS(=O)(=O)c1nnnn1-c1cccc(OC)c1 | -94.7 | 0.4 | · | -94.7* | · | -8.2
COc1cc(OC)cc(C(=O)O/N=C(\N)c2ccccn2)c1 | 55.0* | 0.2 | -1.3 | 29.5 | 5.1 | ·
CCOc1ccccc1C1N=C(c2ccc(OC)cc2)CC(c2ccccc2O)N1 (stereo unspecified) | 129.6* | 0.2 | -4.1 | 94.3 | -13.1 | -2.4
COc1cc(C(=O)NNc2nc3cc4c(cc3s2)OCO4)cc(OC)c1OC | 62.2* | -0.3 | 0.8 | 26.3 | -2.9 | -6.3
O=C(/C=C/c1ccccc1)c1cc(Br)ccc(=O)c1O | 90.9* | -0.2 | -6.2 | 71.7 | -0.3 | -5.0
Clc1ccc(OCc2nc3ccccc3[nH]2)cc1 | 77.3* | 0.5 | -9.0 | 42.8 | -16.0 | -3.3
CC(C)Cn1c(=O)c(C(=O)Nc2ccccc2S(N)(=O)=O)c(O)c2ccccc21 | 4.9 | -0.2 | 4.6 | 2.5 | 1.3 | 5.2
COc1ccc(-c2cc3ccc(OCC(C)=O)cc3oc2=O)cc1OC | 28.5 | 0.3 | -4.5 | 24.3 | 10.2 | -0.5
C/C(=C(\C#N)C(=O)NC1CCCCC1)N(C)C | · | 0.0 | 2.6 | · | 12.2 | 9.6
O=C(c1ccco1)c1nnn(Cc2ccccc2)c1-c1ccccc1 | 64.4* | 0.0 | 4.6 | 38.7 | -7.6 | 6.5
COc1ccc(Nc2nc(N)nc(CSc3nc(C)cc(C)n3)n2)cc1 | -91.6 | 1.1 | 0.4 | -88.8* | 1.0 | -0.6
COc1ccc(NC(=O)CSC2=NC(=O)CC(C)=N2)cc1 | -4.3 | -0.1 | 5.4 | -5.7 | 0.1 | -4.0
CCOC(=O)N1CCN(c2ncnc3c2[nH]c2ccc(OC)cc23)CC1 | -13.4 | 0.8 | 0.1 | -3.7 | 9.3 | 49.2
O=C(CSc1cccs1)Nc1ccc2ccccc2c1 | 56.6* | 0.2 | -2.9 | 28.6 | 2.7 | 3.9
CCOC(=O)c1sc(NC(=O)CCN2CCCCCC2)c(C(=O)OCC)c1C | 193.4* | 0.3 | -30.9 | 152.5 | -32.3 | -4.2
CC(=O)C(Sc1nnnn1-c1ccc(O)cc1)c1ccccc1 (stereo unspecified) | 2.3 | -0.2 | 2.4 | 0.7 | -5.5 | 18.1
Cc1cccc(/C=N\NC(=O)c2ccc(Cl)cc2)c1O | 259.5* | 1.6 | 0.6 | 208.5 | -1.3 | 5.6
COc1ccc2oc(=Nc3cc(F)ccc3F)c(C(N)=O)cc2c1 | 70.5* | -0.3 | -2.9 | 34.2 | 20.6 | -0.6
Cc1cc(S(=O)(=O)Nc2noc3ccccc23)ccc1F | -9.5 | 0.1 | -5.4 | -1.1 | -1.3 | 1.4
SMILES | HSF-1 act | aDG glyco up | GC-B act | HSF1 inhib | GC-A act | Dyrk1A ADPGlo
O=C(COC(=O)c1c[nH]c2ccccc12)NC1CCCC1 | · | -0.1 | -3.5 | · | 2.2 | 1.4
O=c1oc2cc(O)ccc2cc1-c1ccccc1 | 11.5 | -0.4 | -3.3 | 14.1 | 9.9 | 8.0
O=[N+]([O-])c1nn(-c2ccc(Cl)cc2)n(O)c1=NCc1ccncc1 | 17.0 | 0.1 | -5.5 | 10.0 | 8.8 | -0.3
CNC(=O)/C(C#N)=C\c1ccc(CNS(=O)(=O)c2ccc(Cl)cc2)o1 | 12.1 | -0.3 | -7.5 | 0.9 | -3.5 | 0.7
Cn1cccc1C(=O)c1cccc([N+](=O)[O-])c1 | -5.3 | 0.2 | 2.6 | 3.5 | 0.7 | 11.4
CCOc1ccc(C(=O)Nc2ccc(NC(=O)c3ccccc3)c(C)c2)cc1[N+](=O)[O-] | -12.1 | -0.1 | -2.3 | -4.0 | 0.9 | 7.0
c1cnc(SCCOc2ccc3c(c2)CCC3)nc1 | 56.9* | -0.2 | 1.8 | 25.9 | 24.4 | -3.1
CCOC(=O)C1CCN(Cc2cc(=O)oc3cc(C)c(Cl)cc23)CC1 | 7.9 | 0.4 | 0.3 | -3.2 | -3.1 | -1.6
CC(C)(C)C(=O)Nc1cccc(-c2cc(-c3c(Cl)cccc3Cl)no2)c1 | 54.1* | 0.2 | 5.8 | 19.3 | 2.3 | ·
Cc1nc(-c2ccc(O)c(O)c2)cs1 | -47.9 | 1.6 | 9.3 | -41.5 | 9.2 | 21.9
CC(Sc1nc2ccccc2s1)C(=O)NC1CCCc2ccccc21 (stereo unspecified) | 25.8 | 0.5 | 1.0 | 11.7 | 0.8 | 4.3
CN(C)S(=O)(=O)N(CC(=O)N1CCN(c2ccccc2)CC1)c1ccccc1 | 19.1 | 0.1 | 1.1 | 0.7 | -0.4 | 0.8
COc1cc(/C=C(\C#N)C(=O)Nc2cccc(C(=O)O)c2)ccc1OCc1ccc(F)cc1 | 77.4* | 0.1 | -4.9 | 50.9 | -4.3 | -2.4
COc1cc(/C=C2\COC/C(=C\c3cc(OC)c(OC)c(OC)c3)C2=O)cc(OC)c1OC | -92.8 | -0.4 | 9.3 | -92.5* | -0.2 | -5.3
COc1ccc(OC)c(N(CC(=O)N2CCC(C)CC2)S(=O)(=O)c2ccc(OC)c(OC)c2)c1 | -0.7 | -0.2 | -2.6 | 5.8 | -9.4 | -2.4
O=C(CSc1cccc[n+]1[O-])c1cc2ccccc2o1 | 192.1* | -0.3 | · | 149.5 | · | 5.6
COc1ccc(-c2cc3ccc(OCC(C)=O)cc3oc2=O)cc1 | 61.6* | 1.1 | -7.0 | 28.1 | 13.2 | -5.7
Cc1ccc2c(c1)N(CC(=O)O)C(=O)CO2 | -83.1 | -0.1 | 6.8 | -79.6* | 2.2 | 1.6
N#Cc1c(NC(=O)/C=C/C(=O)O)sc2c1CCN(Cc1ccccc1)C2 | 58.7* | 0.3 | -3.4 | 16.1 | 5.1 | 13.6
